# Reference: PubChem BioAssay (NCATS)
# Inconclusive results are not listed. A call without a number means that no potency is given here. Values without a mark were called inactive. Activity calls are given as the source filed them. Calls come from the whole dose curve; as a rule, active = well fitted curve in the direction sought with a large enough effect; inconclusive = small, poorly fitted or top-dose-only effect, or another doubt; inactive = no such curve, though single readings can be large; an effect the other way counts as inactive or inconclusive.
# Assays:
# HEK293 = assay: Cytotoxic Profiling of Annotated Libraries Using Quantitative High-Throughput Screening (AID 1296008); details: Five cell lines viability, CellTiter-Glo ATP luminescence, 48-72 h; max response: active compounds read low; note: nearly all actives have a fitted effect of over 60% in size; note: potency is the fitted concentration of half-maximal effect
# Method in brief: (§1)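 Cytotoxicity was measured as CellTiter-Glo ATP luminescence, read after 10 min at room temperature. Compound treatment of the cells lasted 48 or 72 hr at 37 degrees Celsius in a qHTS format.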
# HaCat [1] = assay: as above; details: Five cell lines viability, CellTiter-Glo ATP luminescence, 48-72 h; max response: active compounds read low
# Method in brief: as §1
# KB-3-1 = assay: as above; details: Five cell lines viability, CellTiter-Glo ATP luminescence, 48-72 h; max response: active compounds read low
# Method in brief: as §1
# NIH3T3 [2] = assay: as above; details: Five cell lines viability, CellTiter-Glo ATP luminescence, 48-72 h; max response: active compounds read low
# Method in brief: as §1
# HACAT [3] = assay: qHTS assay to identify novel small-molecules to repurpose for Merkel cell carcinoma treatment (AID 1296009); details: MCC and control cell lines, CellTiter-Glo viability, 72 h; series mostly up to 44.8 µM; note: nearly all actives have a fitted effect of over 60% in size
# Method in brief: (§2)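 Cell viability, measured as CellTiter-Glo luminescence, was normalized between DMSO and no-cell wells. The cells had been exposed to 8- or 11-point compound dilutions for 72 hr at 37 degree celsius.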
# C33A = assay: Primary qHTS to identify gynecologic anti-cancer compounds using libraries of approved drugs and bioactive compounds (AID 1345084); details: Gynecologic cancer cell panel viability, ATPlite luminescence, 48 h; series mostly up to 57.5 µM; note: nearly all actives have a fitted effect of over 55% in size
# Method in brief: (§3)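 Cytotoxicity screen measuring ATP content by luciferase luminescence. Each compound is applied at five concentrations for 48 h at 37 C with 5% CO2.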
# CAOV3 = assay: as above; details: Gynecologic cancer cell panel viability, ATPlite luminescence, 48 h; series mostly up to 57.5 µM
# Method in brief: as §3
# CASKI = assay: as above; details: Gynecologic cancer cell panel viability, ATPlite luminescence, 48 h; series mostly up to 57.5 µM
# Method in brief: as §3
# Es-2 = assay: as above; details: Gynecologic cancer cell panel viability, ATPlite luminescence, 48 h; series mostly up to 57.5 µM
# Method in brief: as §3
# HeLa = assay: as above; details: Gynecologic cancer cell panel viability, ATPlite luminescence, 48 h; series mostly up to 57.5 µM
# Method in brief: as §3
# Hek293T = assay: as above; details: Gynecologic cancer cell panel viability, ATPlite luminescence, 48 h, control line for the selectivity index; series mostly up to 57.5 µM
# Method in brief: as §3
# JEG-3 = assay: as above; details: Gynecologic cancer cell panel viability, ATPlite luminescence, 48 h; series mostly up to 57.5 µM
# Method in brief: as §3
# NIH3T3 [4] = assay: qHTS assay to identify novel small-molecules to repurpose for Merkel cell carcinoma treatment (AID 1296009); details: MCC and control cell lines, CellTiter-Glo viability, 72 h; at 44.8 µM (top of the series) unless noted; note: nearly all actives have a fitted effect of over 60% in size
# Method in brief: as §2
smiles,measurement,setting,value
CC1=C2C(O)C(=O)OC(c3ccoc3)C2(C)CCC1O (configuration not stated),max response,HEK293,-2.84%
same,outcome,HaCat [1],inactive
same,outcome,KB-3-1,inactive
same,max response,NIH3T3 [2],3.37%
same,Potency,HACAT [3],inactive
same,Potency,C33A,inactive
same,Potency,CAOV3,inactive
same,Potency,CASKI,inactive
same,Potency,Es-2,inactive
same,Potency,HeLa,inactive
same,Potency,Hek293T,inactive
same,Potency,JEG-3,inactive
CC1OC(OC2C(C)OC(OC3C(O)C(CO)OC(O[C@H]4CC[C@@]5(C)C(CC[C@]6(C)C5CC=C5C7[C@@H](C)[C@H](C)CC[C@]7(C(=O)O)CC[C@]56C(=O)O)C4(C)C)C3O)C(O)C2O)C(O)C(O)C1O (some centres not stated),max response,HEK293,-6.08%
same,outcome,HaCat [1],inactive
same,max response,KB-3-1,9.21%
same,outcome,NIH3T3 [2],inactive
same,outcome,HACAT [3],inactive [at 9.27 µM]
same,outcome,NIH3T3 [4],inactive [at 9.27 µM]
same,"activity change, negative = cytotoxicity",C33A,-5.63% [at 11.6 µM]
same,"activity change, negative = cytotoxicity",CAOV3,10.5% [at 11.6 µM]
same,"activity change, negative = cytotoxicity",CASKI,1.59% [at 11.6 µM]
same,"activity change, negative = cytotoxicity",Es-2,1.92% [at 11.6 µM]
same,"activity change, negative = cytotoxicity",HeLa,9.15% [at 11.6 µM]
same,"activity change, negative = cytotoxicity",Hek293T,-7.85% [at 11.6 µM]
same,"activity change, negative = cytotoxicity",JEG-3,-5.03% [at 11.6 µM]
OCc1ccc(O[C@@H]2O[C@H](CO)[C@@H](O)[C@H](O)[C@H]2O)cc1,max response,HEK293,-0.162%
same,outcome,HaCat [1],inactive
same,max response,KB-3-1,-3.37%
same,max response,NIH3T3 [2],2.54%
same,Potency,HACAT [3],inactive
same,Potency,C33A,inactive
same,Potency,CAOV3,inactive
same,Potency,CASKI,inactive
same,Potency,Es-2,inactive
same,Potency,HeLa,inactive
same,Potency,Hek293T,inactive
same,Potency,JEG-3,inactive
COC(=O)C1=CO[C@@H](O[C@@H]2O[C@H](CO)[C@@H](O)[C@H](O)[C@H]2O)[C@H]2[C@@H]1C=C[C@@]21C=C([C@H](C)O)C(=O)O1,max response,HEK293,-5.88%
same,outcome,HaCat [1],inactive
same,outcome,KB-3-1,inactive
same,max response,NIH3T3 [2],3.5%
same,Potency,HACAT [3],inactive
same,Potency,C33A,inactive
same,Potency,CAOV3,inactive
same,Potency,CASKI,inactive
same,Potency,Es-2,inactive
same,Potency,HeLa,inactive
same,Potency,Hek293T,inactive
same,Potency,JEG-3,inactive
CC(C)=C/C=C\[C@H](C)[C@H]1CC[C@]2(C)C[C@@H]3C(C)=CC(=O)C3/C(CO)=C\C[C@@H]12 (some centres not stated),max response,HEK293,-20.2%
same,outcome,HaCat [1],inactive
same,outcome,KB-3-1,inactive
same,max response,NIH3T3 [2],3.13%
same,Potency,HACAT [3],inactive
same,Potency,C33A,inactive
same,Potency,CAOV3,inactive
same,Potency,CASKI,inactive
same,Potency,Es-2,inactive
same,Potency,HeLa,inactive
same,Potency,Hek293T,inactive
same,Potency,JEG-3,inactive
CNC(C)C(=O)NC(C(=O)N1CCCC1c1nc(C(=O)c2ccc(F)cc2)cs1)C1CCCCC1 (configuration not stated),Potency,HEK293,14.6 µM (active)
same,outcome,HaCat [1],inactive; activator
same,max response,KB-3-1,-9.35%
same,outcome,NIH3T3 [2],inactive
same,Potency,HACAT [3],inactive
same,outcome,NIH3T3 [4],inactive
same,Potency,C33A,inactive
same,Potency,CASKI,inactive
same,Potency,Es-2,inactive
same,Potency,HeLa,inactive
same,Potency,Hek293T,inactive
same,Potency,JEG-3,inactive
C=C(C)C1CCC(C)C12CC(O)C1(C)OC1C2OC(=O)C(N)CCC(=O)O (configuration not stated),max response,HEK293,-1.87%
same,outcome,HaCat [1],inactive
same,max response,KB-3-1,1.24%
same,max response,NIH3T3 [2],4.47%
same,Potency,HACAT [3],inactive
same,Potency,C33A,inactive
same,Potency,CAOV3,inactive
same,Potency,CASKI,inactive
same,Potency,Es-2,inactive
same,Potency,HeLa,inactive
same,Potency,Hek293T,inactive
same,Potency,JEG-3,inactive
C[C@H](CCC(=O)O)[C@H]1CC[C@H]2[C@@H]3C[C@H](O)[C@@H]4C[C@H](O)CC[C@]4(C)[C@H]3CC[C@]12C,max response,HEK293,0.0594%
same,outcome,HaCat [1],inactive
same,outcome,KB-3-1,inactive
same,outcome,NIH3T3 [2],inactive
same,Potency,HACAT [3],inactive
same,outcome,NIH3T3 [4],inactive
same,Potency,C33A,inactive
same,Potency,CAOV3,inactive
same,Potency,CASKI,inactive
same,Potency,Es-2,inactive
same,Potency,HeLa,inactive
same,Potency,Hek293T,inactive
same,Potency,JEG-3,inactive
CC1(C)CCC[C@@]2(C)C1[C@H](OC(=O)/C=C/C=C/C(=O)O)C=C1COC(=O)[C@@]12O (some centres not stated),max response,HEK293,-4.94%
same,outcome,HaCat [1],inactive
same,max response,KB-3-1,0.106%
same,outcome,NIH3T3 [2],inactive
same,Potency,HACAT [3],inactive
same,outcome,NIH3T3 [4],inactive
same,Potency,C33A,inactive
same,Potency,CAOV3,inactive
same,Potency,CASKI,inactive
same,Potency,Es-2,inactive
same,Potency,HeLa,inactive
same,Potency,Hek293T,inactive
same,Potency,JEG-3,inactive
C=C(C(=O)O)C1CCC2(C)CCCC(C)(O)C2C1 (configuration not stated),max response,HEK293,-4.4%
same,outcome,HaCat [1],inactive
same,outcome,KB-3-1,inactive
same,outcome,NIH3T3 [2],inactive
same,Potency,HACAT [3],inactive
same,outcome,NIH3T3 [4],inactive
same,Potency,C33A,inactive
same,Potency,CAOV3,inactive
same,Potency,CASKI,inactive
same,Potency,Es-2,inactive
same,Potency,HeLa,inactive
same,Potency,Hek293T,inactive
same,Potency,JEG-3,inactive
COc1cc2ncnc(Nc3cccc(Cl)c3F)c2cc1OC(=O)N1CCN(C)C[C@H]1C,max response,HEK293,-115%
same,max response,HaCat [1],-86.6%
same,outcome,KB-3-1,inactive
same,max response,NIH3T3 [2],-86.1%
CC12CCC(OC3OC(CO)C(O)C(OC4OC(CO)C(O)C(O)C4O)C3O)CC1=CCC1C2CCC2(C)/C(=C3/COC(=O)C3)CCC12O (configuration not stated),max response,HEK293,0.267%
same,outcome,HaCat [1],inactive
same,max response,KB-3-1,-7.93%
same,max response,NIH3T3 [2],-3.87%
same,Potency,HACAT [3],inactive
same,Potency,C33A,inactive
same,Potency,CAOV3,inactive
same,Potency,CASKI,inactive
same,Potency,Es-2,inactive
same,Potency,HeLa,inactive
same,Potency,Hek293T,inactive
same,Potency,JEG-3,inactive
C[C@@H]1CCN(C(=O)N2CCCC2)C[C@@H]1N(C)c1ncnc2[nH]ccc12,max response,HEK293,-16.9%
same,outcome,HaCat [1],inactive
same,max response,KB-3-1,6.14%
same,max response,NIH3T3 [2],-9.02%
same,Potency,HACAT [3],inactive
same,Potency,C33A,inactive
same,Potency,CAOV3,inactive
same,Potency,CASKI,inactive
same,Potency,Es-2,inactive
same,Potency,HeLa,inactive
same,Potency,Hek293T,inactive
same,Potency,JEG-3,inactive
